Screens from PubChem BioAssay.
This is a sample that favours compounds with a hit; in the whole collection about 0.85% have one here.
LANA DNA inh: inhibitors of KSHV C-LANA binding to DNA, primary screen, biochemical, fluorescence polarization, FAM-LBS DNA, MBP-C-LANA, single point; Kaposi's sarcoma herpesvirus LANA C-terminal domain (residues 932-1162) DNA binding; inhibition, % at 9 µM; 340,000 compounds, 0.078% hits; AID 504423, 2011;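 active = highest replicate inhibition at or above 60% at 9 µM, even if other replicates fall short; inactive = all replicates below 60% inhibition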;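 note: 0% = neutral control wells and 100% = 4 µM acridine orange control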
Keap1 Nrf2 FP: Keap1-Nrf2 protein-protein interaction inhibitors, primary screen, biochemical, fluorescence polarization, single point; Kelch-like ECH-associated protein 1 (Homo sapiens), Q14145; Keap1 Kelch-Nrf2 peptide fluorescence polarization, 1536-well; inhibition, % at 9.4 µM; 340,000 compounds, 0.15% hits; in the data active = inhibition above about 12%;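 note: human Keap1 Kelch domain with fluorescein labeled Nrf2 9mer peptide probe; 0% = neutral control wells and 100% = peptide positive control; higher means more block of Keap1 binding to Nrf2 peptide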
Target sequence (Q14145 whole entry, looked up, the tested form may be a part): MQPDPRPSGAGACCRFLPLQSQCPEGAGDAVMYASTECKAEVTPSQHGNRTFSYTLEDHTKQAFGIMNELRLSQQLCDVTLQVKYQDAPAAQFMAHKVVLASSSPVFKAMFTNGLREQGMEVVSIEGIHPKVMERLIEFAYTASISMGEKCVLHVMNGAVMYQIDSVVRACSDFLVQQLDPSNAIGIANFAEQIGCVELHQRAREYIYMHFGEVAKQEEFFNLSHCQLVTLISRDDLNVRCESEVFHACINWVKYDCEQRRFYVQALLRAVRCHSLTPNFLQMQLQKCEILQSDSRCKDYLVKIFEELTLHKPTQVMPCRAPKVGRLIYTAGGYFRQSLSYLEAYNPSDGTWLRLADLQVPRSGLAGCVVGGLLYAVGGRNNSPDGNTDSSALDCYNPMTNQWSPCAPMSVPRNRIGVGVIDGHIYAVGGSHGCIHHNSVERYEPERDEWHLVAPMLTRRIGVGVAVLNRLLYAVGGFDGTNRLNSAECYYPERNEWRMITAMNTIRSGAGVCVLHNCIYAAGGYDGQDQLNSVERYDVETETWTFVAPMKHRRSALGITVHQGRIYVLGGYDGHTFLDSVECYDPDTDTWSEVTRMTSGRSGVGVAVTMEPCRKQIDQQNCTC
eLon inh: inhibitors of E. coli Lon protease, primary screen, biochemical, fluorescence polarization; P0A9M0; purified E. coli Lon protease; inhibition, % at 7.94 µM; 360,000 compounds, 0.42% hits; AID 602123, 2011; in the data active = inhibition above about 13%, passing the limit was not always enough;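 note: 0% = enzyme with probe and DMSO and 100% = no enzyme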
ZTA counter: blocks Epstein-Barr virus ZTA, an EBNA-1 counter-screen; ZTA-DNA binding, fluorescence polarization; inhibition, % at 11 µM; 320,000 compounds, 0.15% hits; AID 2234; in the data active = inhibition above about 33%
EBNA-1 inhibitor: EBNA-1 DNA-binding inhibitors, primary screen, biochemical, fluorescence polarization. inhibition, % at 14.8 µM. 300,000 compounds, 0.34% hits. AID 1950, 2009; in the data active = inhibition above about 28%
Keap1 Kelch bind: Keap1 Kelch domain binders by thermal stabilisation, dose response, biophysical, thermal shift, RT-PCR instrument, cherry-pick; max delta Tm, degrees C; delta Tm; stronger effect = higher value; 400 compounds, 8% hits; AID 651823, 2012; shares compounds with Keap1 Nrf2 FP; in the data active = max delta Tm above about 0.48 degrees C
Sypro dye melt: Sypro Orange dye melt without protein, dose response, artefact control for Keap1-Nrf2 interaction inhibitor project, biochemical, thermal shift counterscreen, cherry-pick; shares compounds with Keap1 Nrf2 FP; Sypro Orange dye-only thermal melt, no protein, delta Tm; top dose 26 µM; delta Tm, degrees C (no concentration beside the values); 140 tested, under 10 active; AID 651858, 2012;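 active = at highest dose tested, delta Tm positive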
eLon confirm: E. coli Lon protease inhibitor retest, confirmation, biochemical, fluorescence polarization; inhibition, % at 7.94 µM; 1,400 compounds, 31% hits; shares compounds with eLon inh; purified E. coli Lon; in the data active = inhibition above about 16%;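 note: 0% = enzyme with probe and DMSO and 100% = no enzyme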
* marks the source's active call; other numbers are inactive results.

For COc1ccc(C2CCCCCN2C(=O)C2CCN(S(=O)(=O)c3ccc(C)cc3)CC2)cc1 (centres undefined) the results were eLon inh -7.
Cc1ccc(/C=C2/SC(=O)NC2=S)o1 was read as LANA DNA inh 31, Keap1 Nrf2 FP 25*, eLon inh 89*, Keap1 Kelch bind 0.73* and eLon confirm 107*.
COc1ccc(NC(=O)NS(=O)(=O)c2ccc(C)cc2)cn1 was read as LANA DNA inh 104*, Keap1 Nrf2 FP 77*, eLon inh 87*, Keap1 Kelch bind -0.13 and eLon confirm 28*.
O=C(Nc1ccc(Cl)cc1)Nc1ccc(Cl)c(Cl)c1 was read as ZTA counter 10.
For COc1cccc(-c2csc3ncnc(Sc4nnnn4C)c23)c1 the results were LANA DNA inh -2, Keap1 Nrf2 FP -7 and eLon inh 2.
For CC(C)NC(=O)NC(=O)COC(=O)c1cc(S(=O)(=O)N2CCCCC2)ccc1N1CCOCC1 the results were LANA DNA inh 0, Keap1 Nrf2 FP -2, eLon inh 15, ZTA counter -8 and EBNA-1 inhibitor -3.
Screening COc1ccc(C2=CC(c3ccco3)n3ncnc3N2)cc1 (centres undefined) returned LANA DNA inh 40, Keap1 Nrf2 FP 20*, eLon inh 49*, Keap1 Kelch bind -0.16, Sypro dye melt -28 and eLon confirm 69*.
Screening CC(C)N1CC=C2C(C#N)=C(N)C(C#N)(C#N)C(c3ccccc3)C2C1 (centres undefined) returned LANA DNA inh 33, Keap1 Nrf2 FP 12*, eLon inh 53*, ZTA counter -11, EBNA-1 inhibitor -5, Keap1 Kelch bind -0.09, Sypro dye melt -30 and eLon confirm 20*.
`Cc1cc[n+](-c2[nH]c(=O)sc2/C=N/N=C(\[O-])c2ccccc2)cc1C` gave LANA DNA inh 62*, Keap1 Nrf2 FP 43*, eLon inh 68*, Keap1 Kelch bind -0.04 and eLon confirm 125*.
Screening Cc1cc2nc3c(=O)n(C4CCCCC4)c(=O)[nH]c3nc2cc1N returned LANA DNA inh 97*, Keap1 Nrf2 FP 48*, eLon inh 75*, Keap1 Kelch bind -0.03, Sypro dye melt -25 and eLon confirm 115*.
`N#CCCN(CCC#N)C(=O)C1c2ccccc2Oc2ccccc21` gave LANA DNA inh 95*, Keap1 Nrf2 FP 64*, eLon inh active, ZTA counter -9, EBNA-1 inhibitor -7, Keap1 Kelch bind -0.18, Sypro dye melt -32 and eLon confirm 7.
Screening Cc1nnc(NC(=O)c2ccc3c(c2)NC(=O)CS3)s1 returned LANA DNA inh 0, Keap1 Nrf2 FP 18*, eLon inh 25*, ZTA counter 8, Keap1 Kelch bind -0.13 and eLon confirm -6.
For c1ccc2c(c1)CCCN2Cc1nnnn1CC1CCCO1 (centres undefined) the results were LANA DNA inh 31, Keap1 Nrf2 FP 20*, eLon inh 73*, ZTA counter -10, EBNA-1 inhibitor -1, Keap1 Kelch bind -0.19 and eLon confirm 35*.
`Cc1ccc(-c2cc(-c3ccccc3)c3c(N)c(S(C)(=O)=O)sc3n2)cc1` gave LANA DNA inh 0, Keap1 Nrf2 FP -1, eLon inh 3, ZTA counter -3 and EBNA-1 inhibitor -1.
Screening CCN1C(=O)c2cccc3c(N)ccc(c23)C1=O returned LANA DNA inh 38, Keap1 Nrf2 FP 38*, eLon inh active, ZTA counter 8, EBNA-1 inhibitor 3, Keap1 Kelch bind -0.2 and eLon confirm active.
Screening CCOC(=O)c1c(C)oc2c1c(C=NCCO)c(O)c1ccccc12 returned LANA DNA inh 8, Keap1 Nrf2 FP 23*, eLon inh 25*, Keap1 Kelch bind -0.18, Sypro dye melt -29 and eLon confirm 20*.
`Cc1nn(-c2cccc(Cl)c2)c(Cl)c1/C=N/NC(=O)c1cccs1` gave LANA DNA inh 2, Keap1 Nrf2 FP 0, eLon inh -3, ZTA counter 16 and EBNA-1 inhibitor 9.
`C=CCNC(=O)CN1C(=O)CSc2ccc(S(=O)(=O)N3CCOCC3)cc21` gave eLon inh -14.
For Clc1ccc(C2=CC(c3ccco3)n3ncnc3N2)cc1 (centres undefined) the results were LANA DNA inh 48, Keap1 Nrf2 FP 28*, eLon inh 139*, ZTA counter 17, EBNA-1 inhibitor 12, Keap1 Kelch bind -0.02, Sypro dye melt -34 and eLon confirm 75*.
COC(=O)c1cc(N2CCN(C)CC2)nc2ccccc12 was read as LANA DNA inh 53, Keap1 Nrf2 FP 31*, eLon inh 96*, ZTA counter 6, EBNA-1 inhibitor 1, Keap1 Kelch bind -0.03 and eLon confirm 19*.
Screening CN(c1ccccc1)S(=O)(=O)c1cccc(NC(=O)CCNC(=O)c2ccco2)c1 returned eLon inh -5.
CCOC(=O)CC(NC(=O)Cc1ccccc1)c1ccccc1Cl (centres undefined) was read as LANA DNA inh 1, Keap1 Nrf2 FP -3, eLon inh -9, ZTA counter -19 and EBNA-1 inhibitor 4.
Screening Cc1ccc(C(=O)CSc2ncn[nH]2)cc1 returned LANA DNA inh 1, Keap1 Nrf2 FP -4, eLon inh 3, ZTA counter -4 and EBNA-1 inhibitor -18.
For COc1ccc(OCC(=O)NC(=S)Nc2ccc(S(=O)(=O)Nc3cc(C)on3)cc2)cc1 the results were LANA DNA inh 1, Keap1 Nrf2 FP 5, eLon inh 14, ZTA counter 8 and EBNA-1 inhibitor 13.
Screening O=C(O)c1ccccc1C1=Nc2ccc(O)cc2Oc2cc(O)ccc21 returned LANA DNA inh 111*, Keap1 Nrf2 FP 70*, eLon inh 78*, ZTA counter 1, EBNA-1 inhibitor -1, Keap1 Kelch bind -0.06, Sypro dye melt -27 and eLon confirm 97*.
`Cc1ccc(C)c(-n2nnc3ccccc3c2=O)c1` gave eLon inh 5.
